What all share (assay): NCI-60 one-dose screen, 48 h (100 = growth as untreated, 0 = no growth, -100 = all killed)
Common to all, as to details: 10 µM unless noted

The test system of test [1] is SR leukemia.
The subject of test [2] is RPMI-8226 leukemia.
Test [3] deals with OVCAR-8 ovarian.
Test [4] relates to OVCAR-5 ovarian.
The test system of test [5] is OVCAR-4 ovarian.
Test [6] relates to SK-OV-3 ovarian.
For test [7], the system named is IGROV1 ovarian.
The subject of test [8] is OVCAR-3 ovarian.
Test [9] has as its system HS 578T breast.
Test [10] relates to NCI/ADR-RES ovarian.

SMILES strings stand for the structures. The panel holds about 83,000 compounds, 20% with a hit somewhere; the sample as a whole holds those more often.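 Interpretation: 100, growth as untreated; towards 0, rising growth inhibition; 0, no net growth; 0 to -100, cell death. Compounds scoring below 10 were considered active.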 Values without a mark were called inactive. Active and inactive are the calls of the source.

As for `CCN(CC)CCOc1ccc(C(=C(C)Cc2ccc(OC)cc2)c2ccc(OCCN(CC)CC)cc2)cc1`, the growth in test [1] is -26.6% (active); in test [2], -25% (active); in test [3] it was 74.5%; in test [4] it was 77.4%; in [5], 89.1%; in [6], 93.5%. Also, the growth in [7] was 68.9%; in test [8], 31.2%; in test [9], 72.9%; in [10], 85.4%.
As to `O=C(/C=C/C=C/c1csc(Br)n1)NO`, the growth in test [1] was 60%; in test [2], 60.7%; in test [3] it was 85.7%; in [4], 98.2%; in test [5], 103%; in test [6] it was 113%. For the same compound, the growth in test [7] is 106%; in test [9] it was 98.5%; in test [10], 74.6%.
Take `O=C(CCCCCCNC(=O)C(O)(O)C(F)(F)F)Nc1ccc(Br)cc1`: the growth in test [1] is 8.58% (active); in test [2], 20.7%; in test [3] it was 7.83% (active); in [4], 5.89% (active); in test [5], 28.5%; in test [6] it was -13.4% (active). The growth in test [7] was 15.7%; in test [8] it was -12.8% (active); in test [10] it was 16.9%.
With `NS(=O)(=O)c1cccc(Nc2nc(SCC(=O)c3ccc(Cl)cc3)nc3c2CCC3)c1`, the growth in [1] is 98.7%; in test [2] it was 97.3%; in [3], 82.8%; in test [4] it was 103%; in test [5] it was 95.8%; in test [6], 95.7%. In addition, the growth in test [7] was 99.8%; in test [9] it was 81%.
As to `O=C(Nc1ccc(Cl)c(C(F)(F)F)c1)Nc1ccc2oc(=O)ccc2c1`, the growth in [1] was 45.6%; in test [2] it was -1.56% (active); in test [3], 43.4%; in test [4], 75.6%; in test [5], 43.3%; in [6], 81%. Also, the growth in test [7] was 30.7%; in test [9], 83.1%.
For the compound `O=C(/C=C/c1csc(Br)n1)NO`, the growth in test [1] is 13.8%; in [2] it was 9.04% (active); in [3] it was 22.3%; in test [4], 10.7%; in test [5] it was 65.1%; in [6] it was 38.2%. Further, the growth in [7] was 16.7%; in test [9], 44.3%.
For `CC(Nc1ncnc2ccc(-c3cnc(N)nc3)cc12)c1ccccc1` (stereo not given), the growth in test [1] was 15.1%; in test [2], 28.2%; in test [3], 48%; in test [4], 28.7%; in test [5], 39.7%; in test [6] it was 27.3%. In addition, the growth in test [7] is -13.4% (active); in test [8], 43.8%; in test [10] it was 53%.
Take `CN1CCN(c2ccc(Nc3nc(NCCNC(=O)c4ccc(F)cc4)c4sccc4n3)cc2)CC1`: the growth is 0.604% (active) in test [1]; 32.1% in test [2]; 77.4% in test [3]; 85.3% in test [4]; 61.1% in [5]; 125% in test [6]. The growth in [7] was 87.7%; in [8] it was 86.2%; in [10], 88.5%.
With `C#C[C@]1(O)CC[C@H]2[C@@H]3CC=C4c5sc(Nc6cc(C)cc(C)c6)nc5CC[C@]4(C)[C@H]3CC[C@@]21C`, the growth in [1] was 11.6%; in test [2], -27.3% (active); in test [3] it was 53%; in [4], 54.5%; in test [5], 47.7%; in test [6], -38.7% (active). Also, the growth in test [7] is 46.8%; in test [8], 48.9%; in test [10], 47.7%.
For `C#Cc1nc(/C=C\CCCCCCC(=O)NO)cs1`, the growth in test [1] was -19.7% (active); in [2] it was -1.07% (active); in [3] it was 40.9%; in test [4], 45.7%; in [5], 69.9%; in test [6] it was 91.6%. For the same compound, the growth is -68.2% (active) in test [7] and 64.9% in test [9].
Take `CCCCCC[n+]1ccc(SCC(=O)n2ccc3ccccc32)c2ccccc21`: the growth in test [1] was 56.6%; in test [2], 49.6%; in test [3] it was 92.1%; in [4], 98.4%; in test [5], 58.6%; in test [6], 89.9%. The growth in test [7] was 74.1%; in test [8], 84.7%; in test [9], 97.6%; in [10], 103%.
On to `C/C(=N\NC(N)=S)c1nnn(-c2ccc([N+](=O)[O-])cc2)c1C`, for which the growth is 110% in [1]; 103% in test [2]; 98.6% in test [3]; 98.7% in test [4]; 108% in test [5]; 104% in test [6]. Besides, the results for the growth in test [7] and in [9] were 100% and 96.3%, respectively.
Turning to `C#Cc1nc(/C=C/CCCCCCC(=O)NO)cs1`, the growth in test [1] was -39.9% (active); in test [2], -12.7% (active); in test [3], 31.8%; in test [4] it was 59.3%; in [5] it was 47.2%; in test [6] it was 88.8%. For the same compound, the growth is -80.3% (active) in test [7] and 80% in test [9].
In the case of `NS(=O)(=O)c1ccc(Nc2nc(Nc3ccccc3)nc(N3N=C(c4ccc(Cl)cc4)CC3c3ccc(Cl)cc3)n2)cc1` (stereo not given), the growth was 5.52% (active) in test [1]; 37.1% in test [2]; 68.4% in [3]; 43.2% in [4]; 49.5% in test [5]; 64.9% in test [6]. Also, the growth was 34.3% in test [7] and 78.8% in [9].
Take `CCNC(=O)Oc1ccc(/C(=C(/C)c2ccc(OC)cc2)c2ccc(OCCN3CCCCCC3)cc2)cc1`: the growth was -20.7% (active) in test [1]; 12.1% in test [2]; 68.4% in test [3]; 72.7% in test [4]; 62.7% in [5]; 79% in test [6]. Also, the growth is 65.4% in test [7], 16.2% in test [9] and 59.4% in [10].

For the origin of these results see PubChem BioAssay (NCI).
